The text below walks through data of PubChem BioAssay (EPA / NIEHS).

Active and inactive are the calls of the source. The calls were made as follows: active = hit-call score of the fitted dose curve at least 0.9, where 1 is the maximum; inactive = score below 0.9.

A short description of this experiment: BSK_IMphg_SRB: Viability Assessment in the BioMAP Diversity Plus: IMphg Assay (AID 2284292).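 Also: measured one day after compound addition.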 The following applies: primary human endothelial cells with macrophages. The procedure:
BSK_IMphg is a cell-based, multiplexed-readout assay that uses venular endothelial cells and macrophages, a human vascular primary cell, with measurements taken at 24 hours after chemical dosing in a microplate: 96-well plate.BSK_IMphg_SRB is an assay component measured in the BSK_IMphg assay. It measures […] related to cell death using Sulforhodamine staining technology.Data from the assay component BSK_IMphg_SRB was analyzed at the endpoint, BSK_IMphg_SRB, in the positive analysis fitting direction relative to DMSO as the negative control and baseline of activity. Using a type of viability reporter, gain or loss-of-signal activity can be used to understand protein changes. To generalize the intended target to other relatable targets, this assay endpoint is annotated to the 'cell morphology' intended target family, where the subfamily is 'cell conformation'.
The levels of cell surface (or secreted, indicated by the prefix "s") biomarker endpoints were measured by ELISA. Overt cytotoxicity to cells in confluent adherent cultures (all systems other than the BT system) was assessed by measuring total protein levels using sulforhodamine B (SRB) staining in parallel cultures at the time of biomarker measurements, indicated as SRB endpoints. For proliferation assays for adherent cell types, individual cell types are cultured at sub-confluence and relative cell numbers quantified by SRB staining at time points optimized for each system (48 h: 3C and CASM3C systems; 72 h: BT and HDF3CGF systems; 96 h: SAg system). SRB was performed by staining cells with 0.1% SRB after fixation with 10% TCA and reading wells at 560 nm.Viability and proliferation of PBMC (T cells) was quantified by Alamar Blue reduction for the SAg and BT systems. For PBMC viability (referred to as PBMC Cytotoxicity within the assay endpoint names), cells were plated (75,000/well in a 96-well plate) and then chemical samples added for 1 h before addition of activators, SEB and TSST-1 (20 ng/mL final concentration each). Cells were incubated for 90 h. Then, Alamar Blue (20 uL/well) (Invitrogen, Cat DAL1100) was added for 6 h, and the plates were read with a fluorescence microplate reader at 546/580 nm (excitation/emission). For PBMC proliferation, cells were plated and activated as above but incubated for only 16 h prior to addition of Alamar Blue. Plates were read after 6 h.
For `FC(F)(F)COC(OCC(F)(F)F)OCC(F)(F)F`, the outcome was inactive.

Consider `O=S(=O)(O)CCC(F)(F)C(F)(F)C(F)(F)C(F)(F)C(F)(F)C(F)(F)F`, for which the outcome was inactive.

`C[Si](C)(C)C(F)(F)C(F)(F)C(F)(F)F`: the result was inactive.

Turning to `OC(O)(C(F)C(O)(O)C(F)(F)F)C(F)(F)F`, the outcome was inactive.

With `FC(F)C(F)(F)COCC1CO1` (stereo not given), the outcome was inactive.

For `FC(F)(F)C(F)(F)C(F)(F)C(F)(F)C(F)(F)C(F)(F)I`, the result was inactive.

For `NCC(F)(F)C(F)(F)C(F)(F)C(F)(F)F`, the outcome was inactive.

With `OCCC(F)(F)C(F)(F)C(F)(F)C(F)(F)F`, the result was inactive.

Consider `FC(F)=C(F)C(F)(F)C(F)(F)C(F)(F)C(F)(F)C(F)(F)C(F)(F)F`, for which the result was inactive.

Regarding `O=C(Cl)C(F)(F)C(F)(F)C(F)(F)C(=O)Cl`, the result was inactive.
